# Compound activity: PubChem, National Center for Advancing Translational Sciences (NCATS)
# The list is not random: actives were taken first. Their share in the collection is about 19%.
# TDP1 cell CPT – DT40-hTDP1 cell growth loss with CPT. chicken DT40 Tdp1-/-;hTDP1 cells + 20 nM CPT, ATP luminescence, 48 h. Potency, µM (series often up to 46.2 µM), for the others: at the top dose activity change, negative = growth inhibition, actives largely listed as inhibitors. hit rate 12% among 420,000. AID 686979; note: potency is the fitted concentration of half-maximal effect; nearly all actives have a fitted effect of over 55% in size
#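 Cell growth measured by CellTiter-Glo luminescence after a minimum 48 h, 37 C compound exposure with 20 nM CPT in Tdp1-knockout DT40 cells stably expressing hTDP1, seeded 400/well; qHTS titration format.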
# HT1080 IDH1KD tx – kills HT-1080 cells with IDH1 knockdown; Potency, µM (doses to about 46.1 µM), without a hit: at the top dose activity, negative = toxicity, hits mostly cytotoxic; AID 686971; HT-1080 IDH1 knockdown viability, ATP luminescence, 48 h; hit rate 2% among 360,000;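 note: potency is the fitted concentration of half-maximal effect; 0% = DMSO wells and -100% = cell-free medium wells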
#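 After a 2 h attachment period, IDH1KD HT-1080 cells took pin-transferred compound for 48 h at 37 °C; ATP-based luminescence after 10 min room-temperature reagent incubation reported viability.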
# IL-1B inflam inh – inhibitors of inflammasome signaling (IL-1 beta secretion); THP-1 LPS/ATP IL-1B secretion, AlphaLISA, 16 h; hits give low values; activity change, % at 57.5 µM; hit rate 4.7% among 360,000; AID 743279; in the data active = activity change below about -50%; inconclusive = mostly about -30% to -49%
#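 Secreted IL-1B measured by AlphaLISA bead assay after 16 h compound exposure of THP-1 cells; compounds (final up to 57.5 uM) added 1 h before LPS (250 ng/mL) and ATP (1.25 mM) stimulation; lower signal means less secretion.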
# HT1080-NT tox – kills 2HG-producing HT-1080-NT fibrosarcoma cells; HT-1080-NT fibrosarcoma viability, CellTiter-Glo ATP luminescence, 48 h; Potency, µM (top dose mostly 46.1 µM), for inactives: top-dose activity, negative = less viability, most hits filed as cytotoxic; hit rate 1.6% among 360,000;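 note: NT is the 2HG producing partner of a matched IDH1 knockdown line; potency is the fitted concentration of half-maximal effect; 0% = DMSO-treated cells and -100% = media-only wells without cells; nearly all actives have a fitted effect of over 55% in size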
#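 HT-1080-NT; 750 cells/well; 5% FBS RPMI; 48 h compound, 37 degrees C; CellTiter-Glo luminescence; curve fitting and curve-class assignment.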
# TDP1 cell noCPT – qHTS for Inhibitors of human tyrosyl-DNA phosphodiesterase 1 (TDP1): qHTS in cells in absence of CPT; DT40 Tdp1-/- hTDP1 cells, no CPT, ATP luminescence, 48 h; Potency, µM (titrated, usually from 46.2 µM), for the others: at the top dose activity change, negative = growth inhibition, hits mostly inhibitors; hit rate 15% among 420,000; AID 686978, 2013; note: potency is the fitted concentration of half-maximal effect; nearly all actives have a fitted effect of over 55% in size
#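 DT40 Tdp1-/-;hTDP1 cells, no CPT (DMSO vehicle only), 400 cells/well; compounds pin-transferred; ≥48 hr, 37 °C; CellTiter-Glo 30 min RT dark, luminescence read.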
# ELG1 DNA repair – blocks ELG1-dependent DNA repair in HEK293T cells; Potency, µM (doses to about 46.1 µM), for inactives: at the top dose activity change, negative = inhibition, most hits filed as inhibitors; hit rate 2.3% among 330,000; AID 504467; HEK293T ELG1-luciferase reporter, luminescence, 16 h; DNA damage induced by 5-fluorouridine; note: potency is the fitted concentration of half-maximal effect; nearly all actives have a fitted effect of over 55% in size
#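 Cells (2,000 per well) received 5-fluorouridine plus test compound or DMSO and were incubated 16 hr at 37 °C, 5% CO2. Luciferase activity was read by luminescence 30 min after ONE-Glo addition; signal suppression marked inhibition of damage-induced ELG1 function.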
# Starred values were filed as active, the others as inactive; ? = inconclusive; . = no result given; [ ] = another dose, or the depositor's remark. Unless noted, calls come from the whole dose curve; as a rule, active = well fitted curve in the direction sought with a large enough effect; inconclusive = small, poorly fitted or top-dose-only effect, or another doubt; inactive = no such curve, though single readings can be large; an effect the other way counts as inactive or inconclusive. Unless noted, % is set by controls: 0 for no effect and ±100 for the full control effect.
SMILES,TDP1 cell CPT,HT1080 IDH1KD tx,IL-1B inflam inh,HT1080-NT tox,TDP1 cell noCPT,ELG1 DNA repair
O=C(CC1C(=O)NCCN1Cc1cccc(F)c1)NC1CCC1 (stereo unspecified),5%,0%,-61*,-6%,18%,-5%
O=S(=O)(NCc1nc2cccnc2n1Cc1ccccc1)c1ccc2c(c1)CCCC2,?,.,.,.,21µM*,.
COc1ccc(S(=O)(=O)N2CCOCC2)cc1NC(=O)CN1C(=O)NC2(CCC(C)CC2)C1=O (stereo unspecified),-13%,0%,-1,-1%,-26%,.
O=C(Oc1cccc2cccnc12)c1ccco1,?,-15%,34,-21%,21µM*,2%
C[n+]1c2n(c3ccccc31)N=C(c1cc(C(C)(C)C)c(O)c(C(C)(C)C)c1)CS2,4.1µM*,7.3µM*,-100*,23µM*,2.6µM*,?
O=C(Nc1nccs1)c1ccc(N2CCOCC2)c([N+](=O)[O-])c1,?,13%,-27,16%,21µM*,?
CCCc1c(C(=O)N/N=C/c2c[nH]c3ccccc23)nnn1-c1nonc1N,?,2%,17,-2%,?,.
CC(=O)Nc1cccc(C(=O)OC(C)C(=O)NC(=O)NC2CCCCC2)c1 (stereo unspecified),-23%,11%,13,8%,?,5%
CCc1ccccc1Nc1nc2cc(Cl)c(Cl)cc2nc1-n1nc(C)cc1C,-17%,.,.,.,6%,.
COc1ccc(C(C(=O)NC2CCCC2)N(C(=O)c2snc(-c3ccc(F)cc3)c2N)c2ccc(F)cc2)cc1 (stereo unspecified),9.2µM*,?,47,?,15µM*,1%
OC(c1cccc(Cl)c1)c1ncc(-c2ccc(Oc3ccccc3)cc2)[nH]1 (stereo unspecified),?,?,-52*,?,?,.
NC(Cc1ccc(C(F)(F)F)cc1)c1csc(Nc2cnccn2)n1 (stereo unspecified),6.5µM*,?,?,?,5.8µM*,.
Cc1ccc2nc3c(c(Nc4ccc(O)cc4)c2c1)CCC3,?,-21%,-6,-16%,18µM*,-2%
CCC(Oc1ccccc1F)C(=O)N1CCC(c2nc3ccccc3s2)CC1 (stereo unspecified),?,.,.,.,16µM*,.
COc1ccccc1OCC(=O)O,-1%,-1%,-11,-3%,-7%,-2%
Cc1cc(NC(=O)c2ccc(F)c(S(=O)(=O)N3CCCCC3)c2)no1,-2%,1%,8,0%,-20%,?
O=c1oc2ccccc2c(N2CCCC2)c1[N+](=O)[O-],-18%,0%,-4,13%,-30%,23%
CCOC(=O)COc1ccc2c3c(c(=O)oc2c1)CCCC3,-3%,8%,23,2%,5%,15%
COCCN1CC(CNC(=O)c2cc(COc3ccc(C)c(C)c3)on2)CC1=O (stereo unspecified),-21%,4%,9,8%,0%,?
COc1ccc(/C=C2\N=C(C)OC2=O)cc1OC,10µM*,1%,-9,7%,-22%,6%
COc1ccc(-c2cc(C(F)(F)F)n3nc(C(=O)NCCN4CCOCC4)cc3n2)cc1,?,-7%,-18,1%,?,-1%
O=C(NCCCN1CCCC1)c1ccc2c(Cl)c3c(nc2c1)CCCC3,?,23µM*,.,18µM*,15µM*,-2%
CC1(C)CC(=O)/C(=C\c2cccc([N+](=O)[O-])c2)C(C)(C)N1,?,?,-82*,-24%,16µM*,-7%
COC(=O)c1ccc(OCC2c3cc(OC)c(OC)cc3CCN2C(=O)COc2ccc(Cl)cc2)cc1 (stereo unspecified),21µM*,.,.,.,29µM*,.
CCOc1ccccc1NC(=O)c1cc2c(Cl)nc3ccccc3c2s1,13%,.,.,.,-3%,.
Cc1occc1C(=O)NCCN1Cc2ccccc2OC(c2ccccc2F)C1 (stereo unspecified),2%[9.04 µM],.,.,.,?,.
C/C(=N\NC(=O)C1(C)CC1(Br)Br)c1cccc(NC(=O)C(C)(C)C)c1 (stereo unspecified),-9%,18%,4,14%,?,?
